Drawing on PubChem BioAssay, this text covers composite z-score and z-score for five compounds.

Assay [1] has as its system Plasmodium falciparum Sir2 (PF13_0152, Sir2A). As to the kind of experiment: pfSir2 binders on small-molecule microarrays, primary screen, biochemical, small-molecule microarray, 635 nm fluorescence (AID 1098).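 Further: score merges spot fluorescence intensity with its signal-to-noise ratio.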 Particulars: small-molecule microarray binding, fluorescence 635 nm; higher = more signal.
A short description of assay [2]: small-molecule microarray binders of probe aDKK1, primary screen, biochemical, biotinylated probe, 635/667 nm fluorescence (AID 1099).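 Further: score merges 667nm spot fluorescence with signal to noise across triplicate slides.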 The following applies: higher = more signal.
Assay [3] in a line: small-molecule microarray binders of probe aCHRDL2, primary screen, biochemical, biotinylated probe, 635/667 nm fluorescence (AID 1100). Particulars: higher = more signal.
The nature of assay [4]: splicing luciferase reporter signal modulators, primary screen, spliceosome inhibition project, cell-based, HEK293, splice +/- reporter (AID 1101).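 Further: HEK293 cells carrying a splicing-competent luciferase reporter gene; test concentration not given here.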 Particulars: luminescence, 24 h, higher = more signal, called active from +8 up or from −8 down.
Assay [5] concerns the target Fibroblast growth factor 10 (Homo sapiens) (UniProt O15520). As to the kind of experiment: FGF10 binders on small-molecule microarrays, primary screen, biochemical, small-molecule microarray, 635 nm fluorescence (AID 1102). The following applies: FGF10 binding, fluorescence 635 nm, higher = more signal.
Assay [6] has as its system glycogen synthase kinase-3 (GSK3A per assay name; protocol says GSK3B). As to the kind of experiment: GSK3 binders on small-molecule microarrays, primary screen, biochemical, small-molecule microarray, 635 nm fluorescence, GSK3A (AID 1103). Further: the record names both GSK3A and GSK3B. The following applies: small-molecule microarray binding, fluorescence 635 nm; higher = more signal.
The target of assay [7] is Epidermal growth factor receptor (Homo sapiens) (UniProt P00533). As to the kind of experiment: EGFR binders on small-molecule microarrays, primary screen, biochemical, small-molecule microarray, 635 nm fluorescence (AID 1104).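 Further: score merges 667 nm emission intensity with spot signal to noise over triplicate slides.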 The following applies: EGFR binding, higher = more signal.
Chain of Epidermal growth factor receptor (Homo sapiens) (P00533 whole entry, looked up): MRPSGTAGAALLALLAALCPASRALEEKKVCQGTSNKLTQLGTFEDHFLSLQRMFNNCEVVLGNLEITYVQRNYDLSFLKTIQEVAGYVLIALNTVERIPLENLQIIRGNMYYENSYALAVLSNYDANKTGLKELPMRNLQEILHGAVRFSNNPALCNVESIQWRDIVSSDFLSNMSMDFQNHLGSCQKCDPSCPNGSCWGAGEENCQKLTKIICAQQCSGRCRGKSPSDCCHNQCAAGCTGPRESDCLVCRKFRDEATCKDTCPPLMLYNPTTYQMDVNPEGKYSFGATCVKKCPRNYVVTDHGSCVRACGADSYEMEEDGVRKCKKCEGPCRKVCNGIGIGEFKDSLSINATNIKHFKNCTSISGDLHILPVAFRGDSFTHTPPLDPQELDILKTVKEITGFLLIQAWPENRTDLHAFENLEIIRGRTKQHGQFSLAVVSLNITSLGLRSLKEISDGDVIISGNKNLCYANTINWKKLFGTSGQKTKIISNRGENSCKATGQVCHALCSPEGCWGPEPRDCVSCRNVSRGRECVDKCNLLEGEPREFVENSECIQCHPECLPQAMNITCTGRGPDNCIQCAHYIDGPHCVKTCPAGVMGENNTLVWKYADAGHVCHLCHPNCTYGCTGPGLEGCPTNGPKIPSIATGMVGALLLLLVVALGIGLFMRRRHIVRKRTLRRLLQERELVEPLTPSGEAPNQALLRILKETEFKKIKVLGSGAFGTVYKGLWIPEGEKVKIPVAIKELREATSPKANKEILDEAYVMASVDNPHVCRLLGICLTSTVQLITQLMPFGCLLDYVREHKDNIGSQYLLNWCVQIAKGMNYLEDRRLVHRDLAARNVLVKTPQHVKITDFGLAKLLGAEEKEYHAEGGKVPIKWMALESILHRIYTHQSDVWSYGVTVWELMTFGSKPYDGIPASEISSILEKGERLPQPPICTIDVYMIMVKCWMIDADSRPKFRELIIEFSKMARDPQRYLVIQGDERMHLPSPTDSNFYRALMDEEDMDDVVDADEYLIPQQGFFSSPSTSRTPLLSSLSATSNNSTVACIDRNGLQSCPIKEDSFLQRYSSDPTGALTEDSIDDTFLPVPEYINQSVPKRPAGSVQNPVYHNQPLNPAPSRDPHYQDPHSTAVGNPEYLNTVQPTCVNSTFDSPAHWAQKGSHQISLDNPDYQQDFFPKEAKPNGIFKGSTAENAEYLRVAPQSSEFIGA
Assay [8] addresses Follistatin-related protein 3 (Homo sapiens) (UniProt O95633). As to the kind of experiment: FSTL3 binders on small-molecule microarrays, primary screen, biochemical, small-molecule microarray, 635 nm fluorescence (AID 1105).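 Further: score merges emission near 667 nm and signal to noise per printed spot across three slides.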 The following applies: FSTL3 binding, higher = more signal.
Assay [9] has as its target Dickkopf-related protein 1 (Homo sapiens) (UniProt O94907). Nature of the assay: DKK1 binders on small-molecule microarrays, primary screen, biochemical, small-molecule microarray, 635 nm fluorescence scan (AID 1106).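 Further: score merges emission near 667 nm with signal to noise over three replicate slides.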 The following applies: DKK1 binding, higher = more signal.
The test system of assay [10] is Inhibin beta A chain (activin A). Nature of the assay: INHBA (activin A) binders on microarrays, primary screen, biochemical, small-molecule microarray, 635 nm fluorescence scan (AID 1107).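 Further: mouse activin A protein probed at 4.33 µg/mL on printed slides; score merges bound-protein fluorescence near 667 nm with spot signal-to-noise.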 The following applies: small-molecule microarray binding, higher = more signal.
For assay [11], the system named is Human papillomavirus type 1a protein E7 (residues 44-93). Nature of the assay: HPV1a E7 fragment binders on microarrays, primary screen, biochemical, small-molecule microarray, residues 44-93, 635 nm fluorescence (AID 1108).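 Further: E7 fragment applied at 1 µg/mL in TBST for 1 h at 4 C; score combines spot fluorescence with its signal to noise ratio.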 The following applies: small-molecule microarray binding, fluorescence 635 nm; higher = more signal.
A short description of assay [12]: modulators of HCV replicon luciferase signal, primary screen, HCV replication inhibitor project, Huh7 cells, luciferase reporter (AID 1109).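 Further: huh7 hepatoma cells harbouring a luciferase neomycin HCV replicon reporter; luciferase luminescence as measure of HCV replicon replication; test concentration not given here.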 The following applies: 48 h, higher = more signal. In general terms: A replicon is a self-replicating genome or part of one, used to study replication in cells.
In assay [13] the target is Left-right determination factor 2 (Homo sapiens) (UniProt O00292). As to the kind of experiment: LEFTY2 binders on small-molecule microarrays, primary screen, biochemical, small-molecule microarray, 635 nm fluorescence scan (AID 1110). The following applies: LEFTY2 binding, higher = more signal.
Chain of Left-right determination factor 2 (Homo sapiens) (O00292 whole entry, looked up): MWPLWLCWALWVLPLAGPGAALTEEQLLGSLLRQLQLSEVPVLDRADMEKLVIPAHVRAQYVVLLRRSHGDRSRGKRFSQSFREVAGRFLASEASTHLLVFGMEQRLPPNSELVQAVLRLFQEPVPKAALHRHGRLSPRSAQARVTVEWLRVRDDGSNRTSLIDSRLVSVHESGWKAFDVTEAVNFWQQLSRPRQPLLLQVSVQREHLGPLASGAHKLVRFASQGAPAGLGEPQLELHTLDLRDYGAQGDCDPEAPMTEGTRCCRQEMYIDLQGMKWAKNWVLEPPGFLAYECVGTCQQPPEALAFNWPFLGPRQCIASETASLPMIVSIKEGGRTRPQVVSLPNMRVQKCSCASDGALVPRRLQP
For assay [14], the target named is Calmodulin-1 (Homo sapiens) (UniProt P0DP23). Nature of the assay: CALM1 binders on microarrays, EGTA buffer, profiling panel, biochemical, small-molecule microarray, Cy5-labelled CALM1 (AID 1111).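 Further: labelled calmodulin applied in Tris saline Tween buffer holding calcium plus EGTA and DTT.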 Particulars: Cy5-CALM1 binding fluorescence, higher = more signal.
Assay [15] shares this target. As to the kind of experiment: calcium-bound CALM1 binders on microarrays, profiling panel, artefact control for SMM control-protein annotation, biochemical, small-molecule microarray, Cy5-labelled CALM1, plus calcium (AID 1112).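 Further: score merges spot fluorescence with signal to noise from triplicate slides.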 Particulars: Cy5-CALM1 binding fluorescence, higher = more signal.
Assay [16] is described as follows: small-molecule microarray binders of probe aWnt5a, primary screen, biochemical, biotinylated probe, 635/667 nm fluorescence (AID 1113).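 Further: score merges 667 nm fluorescence intensity with signal-to-noise per printed feature.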 The following applies: higher = more signal.
Assay [17] can be described thus: small-molecule microarray binders of probe aShh, primary screen, biochemical, biotinylated probe, 635/667 nm fluorescence (AID 1114).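 Further: probe is biotin-labelled aShh protein from a stem cell growth factor screen; measures binding of labelled protein to compounds printed on the slide; score merges feature fluorescence at 667 nm with signal-to-noise.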 Particulars: higher = more signal.
The nature of assay [18]: small-molecule microarray binders of probe aNog, primary screen, biochemical, biotinylated probe, 635/667 nm fluorescence (AID 1115).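 Further: probe is biotinylated aNog protein used at 0.15 µg/mL for 1 h at 4 C; z-score combines 667 nm fluorescence of each spot with its signal to noise.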 The following applies: higher = more signal.
The target in assay [19] is Torsin-1A-interacting protein 1 (Homo sapiens) (UniProt Q5JTV8). As to the kind of experiment: LAP1 binders from COS7 cell lysate, primary screen, small-molecule microarray, 635/667 nm fluorescence (AID 1116). Particulars: COS7-hLAP1 lysate binding, 635 nm fluorescence, higher = more signal.
Chain of Torsin-1A-interacting protein 1 (Homo sapiens) (Q5JTV8 whole entry, looked up): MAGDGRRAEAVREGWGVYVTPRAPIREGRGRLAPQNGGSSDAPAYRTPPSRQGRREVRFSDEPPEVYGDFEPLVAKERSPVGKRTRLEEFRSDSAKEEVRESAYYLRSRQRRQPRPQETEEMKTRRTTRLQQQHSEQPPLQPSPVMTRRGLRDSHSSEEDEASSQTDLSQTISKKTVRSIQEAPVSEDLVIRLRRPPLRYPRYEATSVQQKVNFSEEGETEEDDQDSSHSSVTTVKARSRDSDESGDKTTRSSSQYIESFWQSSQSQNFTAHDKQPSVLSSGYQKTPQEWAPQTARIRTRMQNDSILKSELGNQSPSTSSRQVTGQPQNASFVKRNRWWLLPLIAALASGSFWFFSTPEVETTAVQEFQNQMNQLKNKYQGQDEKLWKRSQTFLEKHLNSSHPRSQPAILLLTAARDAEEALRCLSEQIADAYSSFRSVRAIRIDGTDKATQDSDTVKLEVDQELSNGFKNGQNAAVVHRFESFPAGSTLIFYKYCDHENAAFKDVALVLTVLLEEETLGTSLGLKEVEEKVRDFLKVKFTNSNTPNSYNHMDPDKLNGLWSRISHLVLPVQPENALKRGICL
Assay [20] deals with Alpha-bungarotoxin (Bungarus multicinctus) (UniProt P60615). Nature of the assay: alpha-bungarotoxin binders on microarray, profiling panel, artefact control for SMM control protein annotation, biochemical, small-molecule microarray, Alexa647 label, 635/667 nm fluorescence (AID 1117). The following applies: alpha-BTX-A647 binding fluorescence, higher = more signal.
Chain of Alpha-bungarotoxin (Bungarus multicinctus) (P60615 whole entry, looked up): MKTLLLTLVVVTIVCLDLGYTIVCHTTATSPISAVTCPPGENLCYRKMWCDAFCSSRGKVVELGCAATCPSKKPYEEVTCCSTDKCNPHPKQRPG

SMILES strings stand for the structures. The source made the active and inactive calls.

Chain of Dickkopf-related protein 1 (Homo sapiens) (O94907 whole entry, looked up): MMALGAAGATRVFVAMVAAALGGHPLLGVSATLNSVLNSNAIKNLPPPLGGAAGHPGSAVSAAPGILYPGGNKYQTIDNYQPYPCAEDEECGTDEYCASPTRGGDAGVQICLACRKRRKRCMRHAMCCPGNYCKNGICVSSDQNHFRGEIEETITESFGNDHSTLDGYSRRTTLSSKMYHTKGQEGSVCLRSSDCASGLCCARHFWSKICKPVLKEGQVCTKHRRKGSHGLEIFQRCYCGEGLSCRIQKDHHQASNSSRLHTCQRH
Chain of Follistatin-related protein 3 (Homo sapiens) (O95633 whole entry, looked up): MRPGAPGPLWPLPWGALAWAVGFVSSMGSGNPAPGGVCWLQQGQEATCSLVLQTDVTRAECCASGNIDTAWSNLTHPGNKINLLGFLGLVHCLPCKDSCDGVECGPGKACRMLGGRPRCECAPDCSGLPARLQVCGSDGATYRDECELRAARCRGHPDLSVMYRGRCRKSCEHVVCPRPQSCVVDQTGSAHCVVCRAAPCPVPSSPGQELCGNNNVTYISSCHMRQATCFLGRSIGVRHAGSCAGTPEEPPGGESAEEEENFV
Chain of Fibroblast growth factor 10 (Homo sapiens) (O15520 whole entry, looked up): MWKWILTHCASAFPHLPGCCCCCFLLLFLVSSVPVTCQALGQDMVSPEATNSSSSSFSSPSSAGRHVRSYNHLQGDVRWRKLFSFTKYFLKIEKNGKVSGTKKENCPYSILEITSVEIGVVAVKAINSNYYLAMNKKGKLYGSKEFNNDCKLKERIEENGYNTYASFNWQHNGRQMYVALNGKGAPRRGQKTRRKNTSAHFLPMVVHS

With `C=CC[C@H](O)c1ccc(O)c2ccccc12`, the composite z-score in assay [1] was 0.623; in assay [2], -0.196; in assay [3], -0.0155; in [5] it was 1.1; in [6] it was 1.01; in [7], 1.04. Besides, the composite z-score in [8] was 1.42; in [9], 1.34; in assay [10] it was 1.21; in assay [11] it was 0.7; in assay [13] it was 0.685; in assay [14] it was -0.536. Besides, the composite z-score in assay [15] was -1.32; in assay [16] it was -0.0521; in assay [17], 0.151; in assay [18] it was -0.158; in [19], 0.655; in assay [20] it was 1.23. The z-score was -1.26 (inactive) in [4] and -2.04 in [12].
For the compound `C=CCNC(=O)[C@@H]1[C@H]2C(=O)O[C@H](c3ccccc3)[C@H](c3ccccc3)N2[C@H](c2ccc(O)cc2)[C@@]12C(=O)Nc1ccc(C#CC3=CCCCC3)cc12`, the composite z-score in assay [1] was 1.6; in [2] it was 0.582; in assay [3] it was -0.228; in assay [5] it was 1.24; in [6], 0.887; in [7], 0.494. The composite z-score in assay [8] worked out at 0.79; in assay [9], 0.626; in assay [10], 0.406; in [11] it was 1.44; in [13] it was 0.385; in [14] it was 1.1. The composite z-score in assay [15] was 0.683; in [16] it was 0.171; in assay [17], 1.85; in [18], 2.03; in assay [19], 1.58; in [20], 1.9. The z-score in [4] was -0.258 (inactive); in [12], -2.61.
In the case of `CCOC(=O)C1=CC[C@@H](c2ccccc2)N(S(=O)(=O)c2ccc(C)cc2)[C@@H]1C#N`, the composite z-score in assay [1] is 0.921; in assay [2] it was 0.386; in assay [3], 0.868; in assay [5], 0.562; in assay [6], -0.199; in [7], -0.181. The composite z-score in assay [8] is 0.364; in [9], -0.542; in assay [10] it was 0.767; in assay [11], 1.32; in assay [13], 0.0775; in [14] it was 1.2. Further, the composite z-score in [15] worked out at 0.325; in assay [16] it was 0.0438; in [17], 0.14; in assay [18], 0.404; in [19], 0.349; in assay [20] it was 0.786. Moreover, the z-score was 0.694 (inactive) in assay [4] and -1.72 in assay [12].
Take `O=C(N1CCOCC1)[C@]1(CCS(=O)(=O)c2ccccc2)N=C(c2ccc(OCCCO)cc2)O[C@@H]1c1ccccc1`: the composite z-score is 1.5 in [1]; 1.18 in [2]; 1.37 in [3]; 0.59 in assay [5]; 0.7 in assay [6]; -0.113 in [7]. The composite z-score in assay [8] was 0.488; in assay [9], -0.753; in assay [10], 0.599; in assay [11], 0.794; in assay [13], -0.685; in assay [14] it was 1.52. The composite z-score was 1.14 in assay [15]; -0.0445 in assay [16]; 0.123 in [17]; -0.087 in assay [18]; 2.3 in assay [19]; 1.82 in assay [20]. Also, the z-score is -1.04 (inactive) in [4] and -0.954 in [12].
Take `CCOC(=O)C1=C[C@@H](C(C)(C)C)N(S(=O)(=O)c2ccc(C)cc2)[C@H]1c1ccc(OC)cc1`: the composite z-score in assay [1] is 0.463; in assay [2], 0.305; in [3], -0.0462; in assay [5] it was 0.998; in assay [6], 1.29; in assay [7], 0.902. For the same compound, the composite z-score in assay [8] was determined as 1.27; in assay [9] it was 0.33; in [10], 0.318; in assay [11], 1.34; in assay [13] it was 0.535; in [14], 1.49. The composite z-score in assay [15] is 0.577; in assay [16], 0.0279; in assay [17], 0.216; in assay [18], -0.397; in assay [19] it was 1.97; in assay [20] it was 1.14. Moreover, the z-score is -1.5 (inactive) in assay [4] and -2.36 in [12].
